In PubChem BioAssay (EPA / NIEHS):
Active and inactive are the calls of the source. Rule for the calls: active = hit-call score of the fitted dose curve at least 0.9, where 1 is the maximum; inactive = score below 0.9.

Experiments:
[1] = read-out: Interleukin-1 alpha (IL1a), IL1A (gene 3552); assay: BSK_KF3CT_IL1a: BioMAP Diversity Plus: KF3CT Assay for Interleukin-1 alpha (IL1a) Biomarker Activity (AID 2283070); details: primary human keratinocytes with fibroblasts; actives raise or lower the signal
How it was run: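 Chemicals were dosed onto co-cultured human keratinocytes and foreskin fibroblasts, IL-1a was quantified by ELISA at 24 h, and activity was fitted in both directions relative to DMSO controls.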

[2] = read-out: TIMP metallopeptidase inhibitor 2 (TIMP2), TIMP2 (gene 7077); assay: BSK_KF3CT_TIMP2: BioMAP Diversity Plus: KF3CT Assay for TIMP metallopeptidase inhibitor 2 (TIMP2) Biomarker Activity (AID 2283071); details: primary human keratinocytes with fibroblasts; actives raise or lower the signal
How it was run: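 Cells: human keratinocytes co-cultured with foreskin fibroblasts. Treat with chemical, 24 h. Measure TIMP-2 by ELISA; fit curves bidirectionally vs DMSO baseline.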

[3] = read-out: C-C motif chemokine 2 (Homo sapiens) (UniProt P13500); assay: BSK_KF3CT_MCP1: BioMAP Diversity Plus: KF3CT Assay for Monocyte Chemoattractant Protein 1 (MCP1/CCL2) Biomarker Activity (AID 2283073); details: primary human keratinocytes with fibroblasts; actives raise or lower the signal
How it was run: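 ELISA read-out of MCP-1, 24 h post-dose, in primary human skin keratinocytes co-cultured with fibroblasts. Parallel SRB staining monitors cytotoxicity; changes fitted both directions relative to DMSO.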

[4] = read-out: Matrix Metallopeptidase 9 (MMP9), MMP9 (gene 4318); assay: BSK_KF3CT_MMP9: BioMAP Diversity Plus: KF3CT Assay for Matrix Metallopeptidase 9 (MMP9) Biomarker Activity (AID 2283074); details: primary human keratinocytes with fibroblasts; actives raise or lower the signal;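 for AC50: MMP9 protein level quantified by ELISA in the co-culture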
How it was run: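 Human keratinocyte/foreskin fibroblast co-culture; compound added; 24 h; MMP-9 by ELISA; bidirectional fit vs DMSO baseline.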

[5] = read-out: urokinase plasminogen activator (uPA), PLAU (gene 5328); assay: BSK_KF3CT_uPA: BioMAP Diversity Plus: KF3CT Assay for urokinase plasminogen activator (uPA) Biomarker Activity (AID 2283075); details: primary human keratinocytes with fibroblasts; actives raise or lower the signal
How it was run: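 ELISA readout of uPA, analyzed for signal gain or loss relative to DMSO, from a human primary keratinocyte–foreskin fibroblast co-culture measured 24 h after chemical treatment.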

CD40, CD40 (gene 958) [6] = assay: BSK_LPS_CD40: BioMAP Diversity Plus: LPS Assay for CD40 Biomarker Activity (AID 2283076); details: primary human HUVEC with PBMC; actives raise or lower the signal
How it was run: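 In the LPS system of human endothelial cells with peripheral blood mononuclear cells, CD40 levels were read by ELISA 24 h post-treatment. Signal changes in either direction were fitted against the DMSO baseline, with parallel SRB protein staining.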

[7] = read-out: E-selectin (Homo sapiens) (UniProt P16581); assay: BSK_LPS_Eselectin: BioMAP Diversity Plus: LPS Assay for Eselectin Biomarker Activity (AID 2283077); details: primary human HUVEC with PBMC; actives raise or lower the signal
How it was run: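 E-selectin ELISA on LPS-stimulated endothelial cell/PBMC co-cultures, read 24 h post-treatment; gains and losses fitted against DMSO. Parallel SRB staining (0.1% SRB after 10% TCA fixation, 560 nm) flags overt cytotoxicity.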

[8] = read-out: Interleukin-8 (IL8), CXCL8 (gene 3576); assay: BSK_LPS_IL8: BioMAP Diversity Plus: LPS Assay for Interleukin-8 (IL8) Biomarker Activity (AID 2283078); details: primary human HUVEC with PBMC; actives raise or lower the signal
How it was run: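 ELISA read-out of IL-8 after 24 h chemical treatment of LPS-activated endothelial/PBMC human primary co-cultures. Changes either up or down relative to DMSO; overt cytotoxicity checked by sulforhodamine B staining in parallel wells.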

[9] = BSK_LPS_SRB: Viability Assessment in the BioMAP Diversity Plus: LPS Assay (AID 2283079); details: primary human HUVEC with PBMC;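 note: total protein by sulforhodamine B absorbance as a cytotoxicity measure; measured one day after compound addition; fitted in both directions against DMSO so loss or gain of signal counts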
How it was run: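 SRB viability endpoint: cells fixed with 10% TCA, stained with 0.1% SRB, read at 560 nm, 24 h post-dose. HUVEC/PBMC co-culture; signal change in either direction scored relative to DMSO.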

[10] = read-out: Interleukin-1 alpha (IL1a), IL1A (gene 3552); assay: BSK_LPS_IL1a: BioMAP Diversity Plus: LPS Assay for Interleukin-1 alpha (IL1a) Biomarker Activity (AID 2283080); details: primary human HUVEC with PBMC; actives raise or lower the signal
How it was run: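 Readout is IL-1a level by ELISA, 24 h post-dose, fitted as gain or loss relative to DMSO. System: LPS-activated human primary co-culture of vascular endothelium and peripheral blood mononuclear cells, with parallel SRB total-protein cytotoxicity.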

[11] = read-out: Monocyte Chemoattractant Protein-1 (MCP1), CCL2 (gene 6347); assay: BSK_LPS_MCP1: BioMAP Diversity Plus: LPS Assay for Monocyte Chemoattractant Protein-1 (MCP1) Biomarker Activity (AID 2283081); details: primary human HUVEC with PBMC; actives raise or lower the signal;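 for AC50: secreted MCP-1 protein quantified by ELISA in culture supernatant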
How it was run: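 Secreted MCP-1 read by ELISA at 24 h post-dosing in an LPS-activated co-culture of endothelial cells with peripheral blood mononuclear cells. Fits run in both directions, DMSO as baseline; parallel SRB staining tracks overt cytotoxicity.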

[12] = BSK_LPS_PGE2: BioMAP Diversity Plus: LPS Assay for Prostaglandin E2 (PGE2) Biomarker Activity (AID 2283082); details: primary human HUVEC with PBMC; actives raise or lower the signal
How it was run: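 LPS-activated HUVEC/PBMC co-culture; cmpd dosed, 24 h; PGE2 by ELISA; bidirectional fit vs DMSO; SRB (0.1%, TCA-fixed, 560 nm) in parallel plates for overt cytotox.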

[13] = read-out: Macrophage colony-stimulating factor (MCSF), CSF1 (gene 1435); assay: BSK_LPS_MCSF: BioMAP Diversity Plus: LPS Assay for Macrophage colony-stimulating factor (MCSF) Biomarker Activity (AID 2283083); details: primary human HUVEC with PBMC; actives raise or lower the signal
How it was run: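 Bidirectional fitting against DMSO was applied to M-CSF levels read by ELISA at 24 h post-dose. The system pairs human umbilical vein endothelium with peripheral blood mononuclear cells; parallel SRB staining tracked cytotoxicity.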

[14] = read-out: Tissue Factor, F3 (gene 2152); assay: BSK_LPS_TissueFactor: BioMAP Diversity Plus: LPS Assay for Tissue Factor Biomarker Activity (AID 2283084); details: primary human HUVEC with PBMC; actives raise or lower the signal
How it was run: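 Compound was added to an endothelial cell/PBMC co-culture, and after 24 h tissue factor (CD142) was read by ELISA. Gain or loss of signal was fitted against a DMSO baseline, and parallel SRB staining (560 nm) tracked overt cytotoxicity.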

[15] = read-out: Tumor necrosis factor (Homo sapiens) (UniProt P01375); assay: BSK_LPS_TNFa: BioMAP Diversity Plus: LPS Assay for Tumour Necrosis Factor alpha (TNFa) Biomarker Activity (AID 2283085); details: primary human HUVEC with PBMC; actives raise or lower the signal;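 for AC50: TNFa protein level quantified by ELISA in the co-culture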
How it was run: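 Read-out is ELISA of TNFa in primary human endothelial cell–PBMC co-cultures at 24 h after compound. Activity in either direction was fitted against DMSO.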

[16] = read-out: Vascular cell adhesion molecule 1 (VCAM1), VCAM1 (gene 7412); assay: BSK_LPS_VCAM1: BioMAP Diversity Plus: LPS Assay for Vascular cell adhesion molecule 1 (VCAM1) Biomarker Activity (AID 2283086); details: primary human HUVEC with PBMC; actives raise or lower the signal
How it was run: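 HUVEC + PBMC co-culture, LPS system; compound 24 h; VCAM-1 by ELISA; bidirectional fit vs DMSO control; parallel SRB (0.1%, TCA-fixed, 560 nm) for cytotoxicity.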

CD38, CD38 (gene 952) = assay: BSK_SAg_CD38: BioMAP Diversity Plus: SAg Assay for CD38 Biomarker Activity (AID 2283087); details: primary human HUVEC with PBMC; actives raise or lower the signal
How it was run: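 Human HUVEC plus PBMC co-culture stimulated with superantigen; CD38 measured by ELISA 24 h after chemical dosing. Fluorescence read-out, bidirectional fit against DMSO; cytotoxicity tracked in parallel by SRB and Alamar Blue.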

CD40, CD40 (gene 958) [17] = assay: BSK_SAg_CD40: BioMAP Diversity Plus: SAg Assay for CD40 Biomarker Activity (AID 2283088); details: primary human HUVEC with PBMC; actives raise or lower the signal
How it was run: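 CD40 is measured by fluorescence ELISA in an endothelial/PBMC primary human co-culture at 24 h post-dose. Fitting is bidirectional, DMSO baseline. Parallel SRB staining (560 nm) flags cytotoxicity.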

CD69, CD69 (gene 969) = assay: BSK_SAg_CD69: BioMAP Diversity Plus: SAg Assay for CD69 Biomarker Activity (AID 2283089); details: primary human HUVEC with PBMC; actives raise or lower the signal;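 for AC50: cell surface CD69 protein quantified by ELISA with fluorescence detection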
How it was run: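 Values derive from bidirectional fitting relative to DMSO vehicle. Cells: umbilical vein endothelium plus peripheral blood mononuclear cells, treated 24 h before fluorescent ELISA for CD69.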

Measured: AC50

Chain of E-selectin (Homo sapiens) (P16581 whole entry, looked up): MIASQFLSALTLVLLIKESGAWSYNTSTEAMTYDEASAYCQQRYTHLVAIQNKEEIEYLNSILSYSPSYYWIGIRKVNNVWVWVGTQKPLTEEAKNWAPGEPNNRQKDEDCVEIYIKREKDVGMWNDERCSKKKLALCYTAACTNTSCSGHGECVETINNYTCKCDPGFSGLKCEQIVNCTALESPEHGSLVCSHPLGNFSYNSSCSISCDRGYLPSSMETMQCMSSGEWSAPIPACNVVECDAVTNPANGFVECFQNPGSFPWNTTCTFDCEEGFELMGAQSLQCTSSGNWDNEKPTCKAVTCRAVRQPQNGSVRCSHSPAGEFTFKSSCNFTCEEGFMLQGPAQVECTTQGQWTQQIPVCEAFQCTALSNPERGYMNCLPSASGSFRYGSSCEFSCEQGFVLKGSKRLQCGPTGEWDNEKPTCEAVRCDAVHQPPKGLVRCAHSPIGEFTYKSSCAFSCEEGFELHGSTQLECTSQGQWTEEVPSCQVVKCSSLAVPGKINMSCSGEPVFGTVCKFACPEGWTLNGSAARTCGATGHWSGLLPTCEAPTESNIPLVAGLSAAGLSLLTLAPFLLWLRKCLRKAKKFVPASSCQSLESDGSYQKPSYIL
Chain of Tumor necrosis factor (Homo sapiens) (P01375 whole entry, looked up): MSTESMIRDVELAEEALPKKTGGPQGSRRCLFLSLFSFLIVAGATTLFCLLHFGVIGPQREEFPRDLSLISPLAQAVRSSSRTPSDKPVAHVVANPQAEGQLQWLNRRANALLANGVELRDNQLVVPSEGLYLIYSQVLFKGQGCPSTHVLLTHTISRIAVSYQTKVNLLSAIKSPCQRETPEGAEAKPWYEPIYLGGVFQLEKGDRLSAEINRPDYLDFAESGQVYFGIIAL

COc1nc(NC(C)C)nc(NC(C)C)n1
active: [15] 9.63 µM
inactive: [1] | [2] | [3] | [4] | [5] | CD40, CD40 (gene 958) [6] | [7] | [8] | [9] | [10] | [11] | [12] | [13] | [14] | [16] | CD38, CD38 (gene 952) | CD40, CD40 (gene 958) [17] | CD69, CD69 (gene 969)

C#CCOS(=O)OC1CCCCC1Oc1ccc(C(C)(C)C)cc1 (stereo unspecified)
active: [1] 14.8 µM | [2] 14 µM | [3] 10.2 µM | [4] 12.1 µM | [5] 14.3 µM | CD40, CD40 (gene 958) [6] 6.59 µM | [7] 4.28 µM | [8] 6.7 µM | [9] 12.6 µM | [10] 16.4 µM | [11] 20 µM | [13] 15.8 µM | [14] 32.6 µM | [16] 10.1 µM | CD38, CD38 (gene 952) 5.43 µM | CD40, CD40 (gene 958) [17] 7.36 µM | CD69, CD69 (gene 969) 5.11 µM
inactive: [12] | [15]

Cc1cc(Cl)ccc1OCC(=O)O
inactive: [1] | [2] | [3] | [4] | [5] | CD40, CD40 (gene 958) [6] | [7] | [8] | [9] | [10] | [11] | [12] | [13] | [14] | [15] | [16] | CD38, CD38 (gene 952) | CD40, CD40 (gene 958) [17] | CD69, CD69 (gene 969)

Cc1c(F)c(F)c(COC(=O)C2C(/C=C(\Cl)C(F)(F)F)C2(C)C)c(F)c1F (stereo unspecified)
inactive: [1] | [2] | [3] | [5] | [7] | [9] | [11] | [12] | [14] | [15]
active: [4] 2.72 µM | CD40, CD40 (gene 958) [6] 13.7 µM | [8] 12.2 µM | [10] 0.3 µM | [13] 12.7 µM | [16] 12 µM | CD38, CD38 (gene 952) 9.52 µM | CD40, CD40 (gene 958) [17] 32.5 µM | CD69, CD69 (gene 969) 5.53 µM
